hgDAF12 agonist = activates the H. glycines DAF-12 receptor ligand-binding domain; HEK293 GAL4-hgDAF12 UAS-luciferase reporter, agonist luminescence; normalized to butyrate control; activation, % at 6.8 µM; actives 1.8% (n = 370,000);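 active = activation above a cutoff set at the mean of all screened compounds plus 3 SD, cut at about 10% in these data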
DAX1 inh-1 = DAX1 (NR0B1) inhibition, primary screen; HEK293T StAR-luciferase reporter, SF-1/DAX-1 repression relief; inhibition, % at 6.8 µM; actives 1.1% (n = 370,000);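 active = inhibition above the mean over all tested compounds plus 3 SD, cut at about 3.6% in these data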;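 also: higher inhibition means more luminescence from relief of DAX-1 repression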
SMARCA2 act = activators of SMARCA2 function | MG213 cells, MMTV-luciferase reporter, dexamethasone, overnight | AID 652017 | actives 1% (n = 370,000) | activation, % at 9.1 µM; in the data active = activation above about 7.8%
hcDAF-12 act = H. contortus DAF-12 activation, primary screen | HEK293 hcDAF-12 lit1-tk-luc reporter, luminescence; 0% DMSO, 100% Δ7-dafachronic acid | activation, % at 6.8 µM | actives 1.4% (n = 370,000) | AID 652067;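 active = activation above the mean of all tested compounds plus 3 SD, cut at about 5.5% in these data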
DAX1 inh-2 = inhibitors of human orphan nuclear receptor DAX1 (NR0B1). P51843. HEK293 Gal4-DAX1 luciferase reporter, luminescence. inhibition, % at 6.75 µM. actives 0.99% (n = 340,000);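 active = inhibition above the mean over all tested compounds plus 3 SD, cut at about 4.2% in these data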;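 also: inhibition shows as a rise in luminescence from relieved DAX1 repression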
Target sequence (P51843 207-470 limits assumed): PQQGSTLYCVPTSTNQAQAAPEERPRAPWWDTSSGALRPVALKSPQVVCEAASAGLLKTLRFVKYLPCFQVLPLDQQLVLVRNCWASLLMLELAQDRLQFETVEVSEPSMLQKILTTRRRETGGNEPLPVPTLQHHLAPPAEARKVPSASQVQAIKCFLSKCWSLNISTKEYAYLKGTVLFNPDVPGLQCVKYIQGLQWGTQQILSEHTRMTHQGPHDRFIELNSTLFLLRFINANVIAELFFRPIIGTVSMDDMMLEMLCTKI
ssDAF12 agonist = activators of S. stercoralis DAF-12 nuclear receptor. actives 1% (n = 370,000). AID 652126. activation, % at 6.8 µM. HEK293 ssDAF-12/GRIP1 lit1-tk-luc reporter, luminescence; % of 3 µM dafachronic acid response;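 active = activation above the mean over all tested compounds plus 3 SD, cut at about 0.9% in these data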
SMARCA2 conf = confirmation of SMARCA2 (BRM) function activators; MG213 cells, MMTV-luciferase with dexamethasone, luminescence, overnight; MG213 cells expressing E1A, Rb sequestered; DMSO wells 0%, reference activator 100%; shares compounds with SMARCA2 act; actives 30% (n = 3,500); activation, % at 9.1 µM;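 active = activation above its plate's cutoff, the mean activation of tested wells plus 3 SD, cut at about 7.9% in these data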
VP16 Luc act = counter-screen for SMARCA2 activators: GAL4-VP16 luciferase reporter activation; shares compounds with SMARCA2 act; HEK293 GAL4-VP16 pG5luc reporter, luciferase luminescence; scaled: DMSO wells 0%, SAHA wells 100%; activation, % at 9.1 µM; actives 41% (n = 3,500);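 active = activation above the solvent-only control well mean plus 3 SD, averaged across control plates, cut at about 5.2% in these data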
LXR ag = activates human LXR-beta, counter-screen for hcDAF-12 agonists | shares compounds with hcDAF-12 act | HEK293 Gal4-LXR tk-luc reporter, luminescence, 24 h; normalized: DMSO 0%, positive control 100% | activation, % at 6.8 µM | 3,400 tested, under 10 active;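 active = mean percent activation of the reporter above a cutoff set as the average over tested compounds plus their standard deviation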
Target sequence (P55055 whole entry, looked up, the tested form may be a part): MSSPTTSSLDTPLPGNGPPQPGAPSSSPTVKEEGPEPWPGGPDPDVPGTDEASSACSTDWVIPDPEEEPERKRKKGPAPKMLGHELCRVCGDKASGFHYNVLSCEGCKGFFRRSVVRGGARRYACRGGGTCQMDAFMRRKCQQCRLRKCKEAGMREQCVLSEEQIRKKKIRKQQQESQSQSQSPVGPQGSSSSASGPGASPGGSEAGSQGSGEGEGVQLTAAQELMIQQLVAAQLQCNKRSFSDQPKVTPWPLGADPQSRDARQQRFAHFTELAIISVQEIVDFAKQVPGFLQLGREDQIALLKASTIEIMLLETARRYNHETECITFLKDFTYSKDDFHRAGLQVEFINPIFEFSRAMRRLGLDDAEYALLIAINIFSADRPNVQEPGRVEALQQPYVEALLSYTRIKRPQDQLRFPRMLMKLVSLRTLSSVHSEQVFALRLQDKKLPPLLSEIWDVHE
hcDAF12 ag = confirmation of H. contortus DAF-12 agonists | shares compounds with hcDAF-12 act | HEK293 hcDAF-12 lit1-tk-luc reporter, luminescence; % of Δ7-dafachronic acid response | activation, % at 6.8 µM | actives 61% (n = 3,400) | AID 743032;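 active = mean activation across triplicate tests above the threshold derived from the earlier primary screen, cut at about 5.5% in these data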
hgDAF12 ag = hgDAF-12 agonism, confirmation assay; shares compounds with hgDAF12 agonist; HEK293 GAL4-hgDAF12 luciferase reporter, agonist mode; percent of butyrate response; activation, % at 6.8 µM; actives 80% (n = 3,300);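 active = mean activation over triplicate wells above the hit cutoff derived from the earlier primary screen, cut at about 11% in these data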
LXRb DAF12 ctr = activates human LXR-beta, counter-screen for DAF-12 agonists | shares compounds with hgDAF12 agonist | HEK293 Gal4-LXR luciferase reporter, 24 h | activation, % at 6.8 µM | 3,300 tested, under 10 active | AID 743051;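 active = mean activation of the triplicate above a set limit carried over from the primary screen, none filed active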
Each line names hits and unclear results; the compound was inactive in the other large screens (follow-up assays come after a bar, where shown). Only some compounds are listed: those with a hit (about 4.8% of all), similar ones and a draw of the others.

CCOC(=O)c1sc(=NC(=O)c2cccs2)n(C)c1C	hgDAF12 agonist 16.5, SMARCA2 act 11.9, hcDAF-12 act 7.8, ssDAF12 agonist 2.5 | SMARCA2 conf inactive | VP16 Luc act 13.7 | LXR ag inactive | hcDAF12 ag 22.9
CC1=C(C(=O)N(C)C)CC(CC(=O)NCCCCc2ccccc2)C(=O)N1CCCN1CCCC1=O (stereo not given)	none
O=C(Nc1cnc2ccccn2c1=O)c1ccc(Cl)cc1Cl	hgDAF12 agonist 16.5, DAX1 inh-1 4.4, SMARCA2 act 9.0 | SMARCA2 conf inactive | VP16 Luc act inactive | hgDAF12 ag inactive | LXRb DAF12 ctr inactive
Cc1nc2ccc(S(=O)(=O)NCC(=O)NCc3ccc(F)cc3)cc2s1	none (no result: DAX1 inh-2)
COc1cccc(CNc2nc3ccccc3n2C)c1O	hgDAF12 agonist 14.6, SMARCA2 act 9.5, ssDAF12 agonist 1.8 | SMARCA2 conf 10.9 | VP16 Luc act 9.6 | hgDAF12 ag 19.2 | LXRb DAF12 ctr inactive
Cc1cc(=O)[nH]c2ccc(S(=O)(=O)N3CCOCC3)cc12	none
Cc1cnc(NC(=O)CCCc2nc3ccccc3s2)s1	hgDAF12 agonist 12.1, SMARCA2 act 27.4, hcDAF-12 act 10.3, ssDAF12 agonist 5.3 | SMARCA2 conf 28.9 | VP16 Luc act inactive | LXR ag inactive | hcDAF12 ag 6.9
O=C(CNC(=O)c1ccccc1)OCc1nc2ccccc2s1	SMARCA2 act 13.6, hcDAF-12 act 7.5, ssDAF12 agonist 1.0 | SMARCA2 conf inactive | VP16 Luc act 6.3 | LXR ag inactive | hcDAF12 ag 6.4
Oc1cccc2ccc(/C=C/c3ccccc3Cl)nc12	SMARCA2 act 12.0, hcDAF-12 act 7.1 | SMARCA2 conf inactive | VP16 Luc act 11.5 | LXR ag inactive | hcDAF12 ag 6.5
Oc1cccc2ccc(/C=C/c3c(F)cccc3Cl)nc12	hgDAF12 agonist 17.6, DAX1 inh-1 3.7, SMARCA2 act 11.0, hcDAF-12 act 9.5, ssDAF12 agonist 2.0 | SMARCA2 conf inactive | VP16 Luc act 16.2 | LXR ag inactive | hcDAF12 ag 9.6
O=C(Nc1ccccc1Cl)c1cc2ccccc2o/c1=N\O	hgDAF12 agonist 12.8, SMARCA2 act 10.9, hcDAF-12 act 11.3, DAX1 inh-2 4.7, ssDAF12 agonist 2.1 | SMARCA2 conf 15.4 | VP16 Luc act 16.2 | LXR ag inactive | hcDAF12 ag 12.9
Cc1ccc2nc(SCn3nnc4ccccc4c3=O)[nH]c2c1	hgDAF12 agonist 24.1, DAX1 inh-1 4.1, SMARCA2 act 8.4, hcDAF-12 act 9.8, ssDAF12 agonist 1.8 | SMARCA2 conf 8.1 | VP16 Luc act 13.1 | LXR ag inactive | hcDAF12 ag 10.4 | hgDAF12 ag 16.0 | LXRb DAF12 ctr inactive
O=C(Nc1nnc(C2CCCO2)s1)c1cccs1 (stereo not given)	none
COc1ccc2[nH]c3c(C)c4ccncc4c(C)c3c2c1	SMARCA2 act 16.4, hcDAF-12 act 7.3, ssDAF12 agonist 2.0 | SMARCA2 conf 47.8 | VP16 Luc act inactive | LXR ag inactive | hcDAF12 ag inactive
COc1ccc(CN(C)[C@H]2C[C@H]3c4[nH]c5ccccc5c4CCN3C[C@H]2[C@H](C)O)cc1	none
COC(=O)[C@]12CCCCC=C1N(Cc1ccccc1)C(=O)[C@H](CC(=O)NCCCCc1ccccc1)C2	none (no result: DAX1 inh-2)
COc1ccc(C(=O)CC(=O)c2ccc(OC)cc2)cc1	none
O=C(Nc1ccsc1C(=O)O)c1ccc(Cl)cc1	SMARCA2 act 8.7, hcDAF-12 act 9.1, ssDAF12 agonist 3.0 | SMARCA2 conf 10.1 | VP16 Luc act 8.7 | LXR ag inactive | hcDAF12 ag 12.2
O=C(OCC(=O)c1ccc[nH]1)c1ccc2ccccc2n1	none
CC(=O)Nc1sc2c(c1-c1nc3ccccc3s1)CN(C(C)C)CC2	hgDAF12 agonist 11.0, SMARCA2 act 18.7, hcDAF-12 act 14.3, ssDAF12 agonist 2.5 | SMARCA2 conf inactive | VP16 Luc act inactive | LXR ag inactive | hcDAF12 ag 16.6
CC1CCCCN1CCCNC(=O)c1ccc2nc(N3CCCCC3)sc2c1 (stereo not given)	hgDAF12 agonist 13.9, DAX1 inh-1 4.0, SMARCA2 act 17.1, ssDAF12 agonist 1.4 | SMARCA2 conf 9.4 | VP16 Luc act 9.8 | hgDAF12 ag 12.1 | LXRb DAF12 ctr inactive
O=C1CNC(=S)N1c1nc2ccccc2s1	SMARCA2 act 28.1, hcDAF-12 act 6.8 | SMARCA2 conf 10.3 | VP16 Luc act inactive | LXR ag inactive | hcDAF12 ag 8.0
O=C(CSc1nnc(-c2ccc(O)cc2)o1)Nc1ccccc1	hgDAF12 agonist 16.1, SMARCA2 act 8.6 | SMARCA2 conf 11.2 | VP16 Luc act 8.1 | hgDAF12 ag 13.5 | LXRb DAF12 ctr inactive
Cc1ccc(C(=O)O)cc1NC(=O)Nc1ccc2c(c1)OCO2	none
Cc1nn(CC(=O)NCc2ccccc2F)c(C)c1[N+](=O)[O-]	none
COc1cc(/C=N/NC(=O)C(Cc2c[nH]c3ccccc23)NC(=O)OCC(C)C)cc([N+](=O)[O-])c1O (stereo not given)	none
Fc1cc(F)c2nc(Nc3nc4cc5c(cc4s3)OCO5)sc2c1	none
Cc1ccc(NC(=O)CNc2cccc(S(=O)(=O)N3CCCCC3)c2)cc1F	none
COc1ccc(C(=O)/C=C/c2cccs2)c(OC(=O)N2CCOCC2)c1	none
Nc1cccn2c(-c3ccc(Cl)cc3)cnc12	hgDAF12 agonist 16.3, SMARCA2 act 9.3, hcDAF-12 act 7.4 | SMARCA2 conf 15.0 | VP16 Luc act 20.1 | LXR ag inactive | hcDAF12 ag 10.1 | hgDAF12 ag 17.8 | LXRb DAF12 ctr inactive
